KKLEB cytotox = cytotoxicity in KKLEB CF airway cells, primary screen, cytotoxicity control for CF NF-kB inhibitor project, cell-based, uHTS, fluorescence assay plates. KKLEB CF airway cells viability, ATPlite luminescence, overnight; stronger effect = lower value; cells stimulated with P. aeruginosa culture filtrate. activity change (cytotoxicity), % at 5 µM. actives 0.36% (n = 360,000);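 active means corrected activity change at or below -50% at 5 µM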
CF NFkB block = inhibitors of PAF-induced NF-kB signaling, primary screen, cell-based, GFP fluorescence, uHTS; KKLEB NF-kB-GFP reporter, GFP fluorescence overnight; inhibition, % at 5 µM; actives 0.86% (n = 360,000); AID 588850, 2011;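 active means at least 50% inhibition at 5 µM, scaled per plate between neutral and stimulator controls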;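 further: PAF is a Pseudomonas aeruginosa culture filtrate used as stimulus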
MITF TRPM1 inh = inhibitors of MITF-dependent TRPM1 promoter reporter, primary screen, cell-based, SK-MEL-5, single point, luciferase; inhibition, % at 12.5 µM; actives 0.83% (n = 330,000); SK-MEL-5 TRPM1 promoter luciferase, 24 h;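 active means mean inhibition across replicates of 60% or more, whatever share of single replicates reaches that level; inconclusive means some that reach 60%, reason not given; inactive means mean inhibition across replicates below 60%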
Peg3 prom inh = Peg3 promoter-driven luciferase inhibitors, primary screen, cell-based, HeLa, luciferase luminescence; HeLa PEG-Prom luciferase reporter, overnight; inhibition, % at 20 µM; actives 1.7% (n = 360,000); AID 588405, 2011;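 active means inhibition of at least 50% at 20 µM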
Shn3 inh set2 = reduction of Shn3 3'UTR firefly luciferase signal, primary screen, Schnurri-3 inhibitor project, cell-based, Clone20 osteoblasts, set 2. Clone20 osteoblast Shn3 3'UTR firefly luciferase, 24 h. inhibition, % at 12.5 µM. actives 0.52% (n = 360,000). AID 588674, 2011;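 active means mean inhibition of at least 75% with every replicate also reaching 75%; inconclusive means mean inhibition at least 75% but some replicate below; inactive means mean inhibition below 75%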
HIF-2a inh = HIF-2a reporter inhibitors, primary screen, luminescence, 786-0 RCC cells | inhibition, % at 18.8 µM | actives 0.72% (n = 360,000) | 786-0 RCC cells HIF-2a reporter, luciferase luminescence, overnight;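 active means inhibition of the luminescence signal of 40% or more relative to plate controls, in a single-dose primary screen at 18.75 µM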
Mdm2-MdmX confirm = retested Mdm2-MdmX interaction blockers, confirmation, cell-based, luminescence, single concentration, set 2; shares compounds with HIF-2a inh; SaOS-2 split-luciferase Mdm2/MdmX complementation; inhibition, % at 8 µM; actives 99% (n = 740); AID 504601, 2011;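 active means mean inhibition of the luminescence signal across two replicates at or above 26 percent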
HIF-2a conf = HIF-2a reporter inhibitor retest, confirmation, luminescence, 786-0 RCC cells. shares compounds with HIF-2a inh. actives 56% (n = 1,800). HIF-2a luciferase reporter luminescence, overnight. inhibition, % at 18.8 µM;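 active means mean inhibition across four replicates of at least 40 percent at the single tested concentration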
HIF-1a cs = HIF-1a luciferase reporter signal reduction – MiaPaCa-2 cells, single concentration, counter-screen for HIF-2a inhibitor project, confirmation; inhibition, % at 18.8 µM; MiaPaCa-2 HIF-1a luciferase reporter, desferoxamine, overnight; shares compounds with HIF-2a inh; AID 651589, 2012; actives 72% (n = 1,800);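 active means mean inhibition of the reporter signal across four replicates at the single tested dose of 50% or more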
Numbers stand for hits; n = inactive; u = inconclusive; x = no result shown. This is a sample that favours compounds with a hit; in the whole collection about 2.7% have one here.

SMILES	KKLEB cytotox	CF NFkB block	MITF TRPM1 inh	Peg3 prom inh	Shn3 inh set2	HIF-2a inh	HIF-2a conf	HIF-1a cs	others
CS(=O)(=O)N1CCN(c2ccc(NC(=O)c3ccc(-c4ccc(Cl)cc4)o3)cc2)CC1	n	n	n	n	n	n	x	x
CCOC(=O)/C(C#N)=C\c1cccnc1	n	n	n	n	n	n	x	x
CC(C)Cc1nc2oc3c(NCC(C)O)ncnc3c2c2c1CCCC2 (stereo unspecified)	n	n	n	n	n	n	x	x
Cc1c(CCC(=O)NCCCn2ccnc2)c(=O)oc2c(C)c3oc4c(c3cc12)CCCC4	n	n	n	n	n	47	63	59
O=C(C[C@H]1CC[C@@H]2[C@H](COC[C@@H](O)CN2Cc2cccc(F)c2)O1)NCC1CCCCC1	x	x	x	x	x	n	x	x
O=[N+]([O-])/C=C/c1cn(Cc2ccccc2)c2ccccc12	n	n	n	55	n	43	71	105
CCCc1nc2ccc(Cl)cn2c1Cc1ccccc1	n	n	x	n	n	n	x	x
Cn1c(=O)c2ncn(CC(=O)NCCOc3ccccc3)c2n(C)c1=O	n	n	n	n	n	n	x	x
Cc1nc2cc(NC(=O)c3ccc([N+](=O)[O-])s3)ccc2s1	n	n	104	n	n	67	75	93
CC(NCc1cccc(OCc2ccccc2)c1)C(O)c1ccccc1 (stereo unspecified)	n	n	n	n	n	n	x	x
COC(=O)C(=Cc1ccc(OCc2ccc([N+](=O)[O-])cc2)c(OC)c1)C(=O)OC	n	n	n	n	n	81.5	82.5	101.1
CC1(C(=O)Nc2cccc(NS(C)(=O)=O)c2)CCN1Cc1ccccc1OC(F)F (stereo unspecified)	n	n	x	n	n	n	x	x
O=c1c2ccccc2ncn1-c1ccccc1C(F)(F)F	n	n	n	n	n	n	x	x
COc1ccc(S(=O)(=O)NC(=O)C2(C)CCN2C(=O)C2(c3ccc(Cl)cc3)CCC2)cc1 (stereo unspecified)	n	n	x	n	n	n	x	x
COC(=O)/C(=C\c1ccc(O)cc1)c1nc2ccccc2[nH]1	n	n	n	n	n	n	x	x
Cc1ccc(C(O)c2ncc(-c3ccccc3Cl)[nH]2)cc1F (stereo unspecified)	n	n	x	n	n	n	x	x
COc1nn(-c2ccccc2)c(=O)c(Cl)c1Cl	-66.4	91.1	84.3	104.8	n	92.7	64.7	106.1
Cc1ccc(Cl)cc1NC1=C/C(=N\S(=O)(=O)c2cccs2)c2ccccc2C1=O	-105	92	90	110	97	90	x	x	Mdm2-MdmX confirm=102
c1ccc2c(c1)Sc1cnccc1N2CC1CO1 (stereo unspecified)	n	n	x	n	n	n	x	x
Cc1cccc(C)c1NC(=O)Nc1nc(C(N)c2ccccc2Cl)cs1 (stereo unspecified)	n	n	x	n	n	n	x	x
O=C(OCC(=O)c1c[nH]c2ccccc12)c1cc(S(=O)(=O)N2CCOCC2)ccc1F	n	n	n	n	n	42	n	72
CCC(C)(C)c1ccc(OCCCC[n+]2ccc(C)cc2)c(C(C)(C)CC)c1	x	x	x	x	x	x	x	x	Mdm2-MdmX confirm=102
CCOc1cc(CNCCc2ccc(S(N)(=O)=O)cc2)ccc1OCc1ccccc1	n	n	n	n	n	n	x	x
CNC(=O)C[C@H]1C(=O)N(c2ccc(Br)cc2)C[C@@H]1C	n	n	x	n	n	n	x	x
COc1ccc(C(=O)Cn2c(C(=O)/C=C/c3ccccc3)nc3ccccc32)cc1	n	n	n	n	102	40	n	102
SMILES	KKLEB cytotox	CF NFkB block	MITF TRPM1 inh	Peg3 prom inh	Shn3 inh set2	HIF-2a inh	HIF-2a conf	HIF-1a cs	others
C(=C\c1ccccc1)/CN1CCN(C(c2cc3ccccc3o2)c2nnnn2C2CCCCC2)CC1 (stereo unspecified)	n	n	x	n	n	n	x	x
C/C(=N\NC(=O)C1CC1)c1ccc(Cl)c(Cl)c1	n	n	n	n	n	n	x	x
COc1ccc(/C=N/Nc2ccc(C(=O)O)cc2)c(OC)c1OC	n	n	n	n	n	n	x	x
c1cc(C2OCCO2)cs1	n	n	x	n	n	n	x	x
CN(C)CCCNC(=O)c1ccc(-c2cc(O)c3ncccc3c2)cc1	n	n	n	n	n	n	x	x
Nc1ncnc2c1ncn2C1C=C(CO)C(O)C1O (stereo unspecified)	n	n	n	n	n	43.5	n	81.1
CCN1CCN(CCCNC(=O)c2ccc(/C=C3/Sc4ccccc4N(Cc4ccccc4F)C3=O)cc2)CC1	n	n	n	59	n	91	n	102
COC(CNC(=O)c1cccnc1)OC	n	n	n	n	n	n	x	x
COc1ccc(CN(CCC(c2ccccc2)c2ccc(OC(C)C)cc2)C(=O)CCl)cc1OC (stereo unspecified)	-85	81	106	106	n	96	x	x	Mdm2-MdmX confirm=103
COc1ccccc1N1CCN(CC(=O)Nc2cc(F)ccc2C)CC1	n	n	n	n	n	n	x	x
COc1ccc(N(CC(=O)N2CCN(c3ccccc3)CC2)S(=O)(=O)c2ccccc2)cc1	n	n	x	n	n	n	x	x
COc1ccc(C2=Nc3ccccc3N(C(=O)c3cccnc3)C2C(=O)NC(C)(C)C)cc1 (stereo unspecified)	x	x	x	x	x	n	x	x
CCOC(=O)C(=Cc1c[nH]c2ccc(S(=O)(=O)N(C)C)cc12)C(=O)OCC	n	n	n	n	n	56.4	50.9	80.8

From PubChem
